PMC7862700, “An all-to-all approach to the identification of sequence-specific readers for epigenetic DNA modifications on cytosine”

What was measured:
Assay in all cases: DAPPL (digital affinity profiling via proximity ligation, sequencing); 10 mM Tris-HCl pH 7.5, 50 mM NaCl, 1 mM DTT, 4% glycerol, room temperature, 30 min; GST-TFs on glutathione beads, 16-mer random dsDNA library, 0.1% formaldehyde crosslink after washing; high values mean tight binding
FLI1 = target: T1, FLI1 (Homo sapiens, UniProt Q01543 1-452); settings: protein: recombinant; tags: N-terminal GST; dsDNA, one strand shown
T1 sequence: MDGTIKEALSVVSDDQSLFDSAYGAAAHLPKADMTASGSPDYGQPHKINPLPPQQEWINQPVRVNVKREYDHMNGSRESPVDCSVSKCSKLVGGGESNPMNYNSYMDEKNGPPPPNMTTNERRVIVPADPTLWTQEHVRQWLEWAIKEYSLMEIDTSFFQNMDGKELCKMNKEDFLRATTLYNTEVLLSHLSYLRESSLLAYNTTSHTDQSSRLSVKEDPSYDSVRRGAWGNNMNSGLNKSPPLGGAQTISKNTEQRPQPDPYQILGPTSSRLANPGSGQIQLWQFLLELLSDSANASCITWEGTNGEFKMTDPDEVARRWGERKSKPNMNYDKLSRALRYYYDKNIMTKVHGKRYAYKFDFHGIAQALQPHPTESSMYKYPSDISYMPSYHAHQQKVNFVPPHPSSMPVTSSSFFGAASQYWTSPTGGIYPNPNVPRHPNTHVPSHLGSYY
Summary of the method: (§1)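 Human transcription factors were made in yeast as GST fusions, captured on glutathione beads and barcoded with DNA. With a tag-only sample included, the pool was incubated with 200 nmole of a random double-stranded 16-mer DNA library in Tris/NaCl/DTT/glycerol buffer at room temperature for 30 min, then crosslinked with 0.1% formaldehyde after washing, ligated by proximity, amplified and sequenced. For binding signal, each hexamer's read frequency for a factor is divided by its frequency for the tag-only sample.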

ELK1 = target: T2, ELK1 (Homo sapiens, UniProt P19419 1-428); settings: protein: recombinant; tags: N-terminal GST; dsDNA, one strand shown
T2 sequence: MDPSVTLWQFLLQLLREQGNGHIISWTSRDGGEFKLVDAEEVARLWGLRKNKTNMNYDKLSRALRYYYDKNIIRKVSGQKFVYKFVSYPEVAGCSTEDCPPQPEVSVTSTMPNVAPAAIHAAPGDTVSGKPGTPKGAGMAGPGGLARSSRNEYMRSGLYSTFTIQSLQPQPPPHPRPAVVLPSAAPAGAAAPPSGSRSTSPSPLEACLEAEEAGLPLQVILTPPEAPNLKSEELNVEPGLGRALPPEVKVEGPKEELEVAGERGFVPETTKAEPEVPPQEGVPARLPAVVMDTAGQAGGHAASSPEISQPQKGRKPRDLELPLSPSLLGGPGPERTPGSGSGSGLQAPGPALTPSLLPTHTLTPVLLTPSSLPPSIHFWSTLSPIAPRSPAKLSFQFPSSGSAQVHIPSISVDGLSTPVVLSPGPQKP
Summary of the method: as §1

GABPA = target: T3, GABPA (Homo sapiens, UniProt Q06546 1-454); settings: protein: recombinant; tags: N-terminal GST; dsDNA, one strand shown
T3 sequence: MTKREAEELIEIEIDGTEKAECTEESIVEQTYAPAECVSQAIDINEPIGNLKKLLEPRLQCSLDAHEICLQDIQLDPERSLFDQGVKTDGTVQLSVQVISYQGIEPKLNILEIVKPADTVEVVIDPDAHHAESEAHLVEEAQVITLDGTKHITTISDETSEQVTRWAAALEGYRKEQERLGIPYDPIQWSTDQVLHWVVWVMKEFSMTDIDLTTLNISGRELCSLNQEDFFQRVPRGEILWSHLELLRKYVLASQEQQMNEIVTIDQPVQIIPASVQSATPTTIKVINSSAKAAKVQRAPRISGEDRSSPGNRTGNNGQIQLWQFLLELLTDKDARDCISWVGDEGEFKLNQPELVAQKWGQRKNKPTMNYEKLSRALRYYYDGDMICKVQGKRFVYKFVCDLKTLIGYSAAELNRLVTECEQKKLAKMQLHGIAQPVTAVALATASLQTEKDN
Summary of the method: as §1

ERG = target: T4, ERG (Homo sapiens, UniProt P11308 1-479); settings: protein: recombinant; tags: N-terminal GST; dsDNA, one strand shown
T4 sequence: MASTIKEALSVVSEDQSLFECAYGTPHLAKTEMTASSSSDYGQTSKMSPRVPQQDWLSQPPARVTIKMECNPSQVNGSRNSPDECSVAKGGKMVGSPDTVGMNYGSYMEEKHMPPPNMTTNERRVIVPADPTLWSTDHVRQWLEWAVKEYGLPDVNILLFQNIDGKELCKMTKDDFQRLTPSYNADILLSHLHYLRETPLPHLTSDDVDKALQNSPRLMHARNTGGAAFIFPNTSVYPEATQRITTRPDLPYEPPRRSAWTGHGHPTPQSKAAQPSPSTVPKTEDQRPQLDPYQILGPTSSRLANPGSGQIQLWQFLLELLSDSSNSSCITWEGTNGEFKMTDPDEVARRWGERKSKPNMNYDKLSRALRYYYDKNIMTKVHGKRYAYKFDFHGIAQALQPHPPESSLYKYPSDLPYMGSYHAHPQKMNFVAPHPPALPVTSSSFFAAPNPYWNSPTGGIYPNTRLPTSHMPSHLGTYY
Summary of the method: as §1

ELF1 = ELF1 (Homo sapiens, UniProt P32519 1-619); settings: protein: recombinant; tags: N-terminal GST; dsDNA, one strand shown
ELF1, sequence (P32519 whole entry): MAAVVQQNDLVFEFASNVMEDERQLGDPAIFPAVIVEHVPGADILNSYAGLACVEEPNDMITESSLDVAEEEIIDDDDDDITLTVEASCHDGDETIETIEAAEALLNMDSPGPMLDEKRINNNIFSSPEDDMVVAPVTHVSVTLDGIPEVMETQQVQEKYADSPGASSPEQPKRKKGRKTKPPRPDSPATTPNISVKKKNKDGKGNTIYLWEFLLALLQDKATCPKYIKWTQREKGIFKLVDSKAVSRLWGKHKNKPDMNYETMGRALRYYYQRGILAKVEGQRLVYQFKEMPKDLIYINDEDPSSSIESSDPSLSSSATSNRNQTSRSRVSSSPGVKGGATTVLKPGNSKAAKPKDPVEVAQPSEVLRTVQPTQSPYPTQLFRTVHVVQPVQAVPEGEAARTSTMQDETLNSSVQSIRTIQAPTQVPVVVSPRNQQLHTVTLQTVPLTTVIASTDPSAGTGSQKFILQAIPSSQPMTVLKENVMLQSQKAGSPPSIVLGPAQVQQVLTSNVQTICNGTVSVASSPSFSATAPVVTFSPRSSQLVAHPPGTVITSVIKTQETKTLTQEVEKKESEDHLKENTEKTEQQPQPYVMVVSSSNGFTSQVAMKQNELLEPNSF
Summary of the method: as §1

EHF = target: T5, EHF (Homo sapiens, UniProt Q9NZC4 1-300); settings: protein: recombinant; tags: N-terminal GST; dsDNA, one strand shown
T5 sequence: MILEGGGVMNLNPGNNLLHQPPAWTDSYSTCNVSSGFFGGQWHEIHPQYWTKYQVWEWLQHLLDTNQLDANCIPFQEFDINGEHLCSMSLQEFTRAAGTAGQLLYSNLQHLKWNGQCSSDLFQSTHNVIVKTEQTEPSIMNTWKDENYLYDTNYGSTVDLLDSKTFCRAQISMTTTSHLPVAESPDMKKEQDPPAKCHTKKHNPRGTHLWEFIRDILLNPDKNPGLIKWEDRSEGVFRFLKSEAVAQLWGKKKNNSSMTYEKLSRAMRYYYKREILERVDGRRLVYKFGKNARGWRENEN
Summary of the method: as §1

SPI1 = SPI1 (Homo sapiens, UniProt P17947 1-270); settings: protein: recombinant; tags: N-terminal GST; dsDNA, one strand shown
Summary of the method: as §1

SPIB = SPIB (Homo sapiens, UniProt Q01892 1-262); settings: protein: recombinant; tags: N-terminal GST; dsDNA, one strand shown
SPIB, sequence (Q01892 whole entry): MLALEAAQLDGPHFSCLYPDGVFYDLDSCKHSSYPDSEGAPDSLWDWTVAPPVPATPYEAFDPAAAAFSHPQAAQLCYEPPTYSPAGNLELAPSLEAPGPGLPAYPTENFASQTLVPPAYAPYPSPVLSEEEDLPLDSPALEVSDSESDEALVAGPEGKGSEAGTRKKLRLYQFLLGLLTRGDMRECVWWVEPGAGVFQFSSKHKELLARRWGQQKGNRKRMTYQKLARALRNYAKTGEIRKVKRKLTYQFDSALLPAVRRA
Summary of the method: as §1

ELK3 = target: T6, ELK3 (Homo sapiens, UniProt P41970 1-407); settings: protein: recombinant; tags: N-terminal GST; dsDNA, one strand shown
T6 sequence: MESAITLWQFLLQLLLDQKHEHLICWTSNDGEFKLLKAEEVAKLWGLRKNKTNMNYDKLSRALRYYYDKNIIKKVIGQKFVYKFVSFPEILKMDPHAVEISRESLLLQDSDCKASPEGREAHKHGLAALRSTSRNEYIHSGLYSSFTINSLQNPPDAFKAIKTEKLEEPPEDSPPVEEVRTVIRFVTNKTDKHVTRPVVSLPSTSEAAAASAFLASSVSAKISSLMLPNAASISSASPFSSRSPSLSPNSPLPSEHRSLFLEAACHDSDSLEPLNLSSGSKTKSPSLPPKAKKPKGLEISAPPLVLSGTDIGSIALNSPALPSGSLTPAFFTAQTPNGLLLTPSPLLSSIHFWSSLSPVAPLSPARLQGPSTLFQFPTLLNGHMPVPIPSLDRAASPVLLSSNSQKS
Summary of the method: as §1

FEV = target: T7, FEV (Homo sapiens, UniProt Q99581 1-238); settings: protein: recombinant; tags: N-terminal GST; dsDNA, one strand shown
T7 sequence: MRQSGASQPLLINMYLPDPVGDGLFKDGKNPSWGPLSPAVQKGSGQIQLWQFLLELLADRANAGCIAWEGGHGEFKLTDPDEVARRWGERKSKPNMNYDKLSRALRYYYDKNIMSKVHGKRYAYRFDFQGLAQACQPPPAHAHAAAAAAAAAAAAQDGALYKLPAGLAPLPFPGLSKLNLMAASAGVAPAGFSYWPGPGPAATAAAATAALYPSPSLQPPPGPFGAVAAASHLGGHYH
Summary of the method: as §1

ETV5 = ETV5 (Homo sapiens, UniProt P41161 1-510); settings: protein: recombinant; tags: N-terminal GST; dsDNA, one strand shown
ETV5, sequence (P41161 whole entry): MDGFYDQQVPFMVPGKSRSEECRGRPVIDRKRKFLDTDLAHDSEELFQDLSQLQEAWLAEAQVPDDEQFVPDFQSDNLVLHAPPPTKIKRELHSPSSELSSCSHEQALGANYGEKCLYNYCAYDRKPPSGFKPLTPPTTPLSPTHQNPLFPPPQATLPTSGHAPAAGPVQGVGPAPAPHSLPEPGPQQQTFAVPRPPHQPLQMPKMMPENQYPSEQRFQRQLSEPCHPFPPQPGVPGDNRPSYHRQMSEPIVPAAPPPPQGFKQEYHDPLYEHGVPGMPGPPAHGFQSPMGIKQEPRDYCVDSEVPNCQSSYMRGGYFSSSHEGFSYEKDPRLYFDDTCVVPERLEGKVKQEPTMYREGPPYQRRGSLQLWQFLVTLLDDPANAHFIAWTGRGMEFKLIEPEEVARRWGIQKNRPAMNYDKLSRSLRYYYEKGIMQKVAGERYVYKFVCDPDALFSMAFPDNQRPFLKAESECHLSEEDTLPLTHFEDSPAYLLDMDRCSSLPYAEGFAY
Summary of the method: as §1

HSF1 = HSF1 (Homo sapiens, UniProt Q00613 1-529); settings: protein: recombinant; tags: N-terminal GST; chain copies: 3; dsDNA, one strand shown
HSF1, sequence (Q00613 whole entry): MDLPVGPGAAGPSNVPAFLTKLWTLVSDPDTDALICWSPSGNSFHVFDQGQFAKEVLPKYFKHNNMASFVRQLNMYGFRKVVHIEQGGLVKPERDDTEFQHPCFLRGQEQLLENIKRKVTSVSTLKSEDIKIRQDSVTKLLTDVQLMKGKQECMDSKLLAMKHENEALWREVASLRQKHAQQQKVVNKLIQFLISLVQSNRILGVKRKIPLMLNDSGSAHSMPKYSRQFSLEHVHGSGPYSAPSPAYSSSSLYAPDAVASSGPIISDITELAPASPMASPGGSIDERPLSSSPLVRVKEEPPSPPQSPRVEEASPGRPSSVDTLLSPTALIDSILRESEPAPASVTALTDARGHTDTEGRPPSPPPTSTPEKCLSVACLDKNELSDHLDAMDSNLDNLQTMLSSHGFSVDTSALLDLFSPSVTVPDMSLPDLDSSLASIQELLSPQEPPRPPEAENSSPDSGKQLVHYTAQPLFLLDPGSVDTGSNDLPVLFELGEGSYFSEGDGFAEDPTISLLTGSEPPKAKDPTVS
Summary of the method: as §1

SPIC = target: T8, SPIC (Homo sapiens, UniProt Q8N5J4 1-248); settings: protein: recombinant; tags: N-terminal GST; dsDNA, one strand shown
T8 sequence: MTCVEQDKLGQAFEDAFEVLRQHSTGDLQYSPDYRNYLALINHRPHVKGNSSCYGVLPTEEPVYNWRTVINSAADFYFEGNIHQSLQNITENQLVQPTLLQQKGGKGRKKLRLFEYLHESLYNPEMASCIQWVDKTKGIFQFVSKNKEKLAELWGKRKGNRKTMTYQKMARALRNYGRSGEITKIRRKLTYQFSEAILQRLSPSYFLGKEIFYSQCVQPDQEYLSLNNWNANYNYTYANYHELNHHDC
Summary of the method: as §1

ELF4 = ELF4 (Homo sapiens, UniProt Q99607 1-663); settings: protein: recombinant; tags: N-terminal GST; dsDNA, one strand shown
ELF4, sequence (Q99607 whole entry): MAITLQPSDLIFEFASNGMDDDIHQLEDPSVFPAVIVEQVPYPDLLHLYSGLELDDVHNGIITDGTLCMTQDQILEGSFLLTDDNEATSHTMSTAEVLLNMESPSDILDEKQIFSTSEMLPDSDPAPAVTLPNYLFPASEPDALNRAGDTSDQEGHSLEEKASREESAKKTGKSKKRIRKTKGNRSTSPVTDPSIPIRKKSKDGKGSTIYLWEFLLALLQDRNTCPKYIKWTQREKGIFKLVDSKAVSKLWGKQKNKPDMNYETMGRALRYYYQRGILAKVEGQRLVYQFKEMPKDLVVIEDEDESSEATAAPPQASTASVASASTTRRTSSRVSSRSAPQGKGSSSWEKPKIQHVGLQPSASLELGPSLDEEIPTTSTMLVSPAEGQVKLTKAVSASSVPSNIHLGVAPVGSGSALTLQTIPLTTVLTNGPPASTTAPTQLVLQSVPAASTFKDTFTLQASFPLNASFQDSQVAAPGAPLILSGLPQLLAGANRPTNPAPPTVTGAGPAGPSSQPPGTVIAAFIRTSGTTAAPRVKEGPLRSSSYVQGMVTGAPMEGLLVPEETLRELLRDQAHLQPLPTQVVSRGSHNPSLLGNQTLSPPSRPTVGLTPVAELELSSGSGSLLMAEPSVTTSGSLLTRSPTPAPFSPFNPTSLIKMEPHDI
Summary of the method: as §1

ELK4 = target: T9, ELK4 (Homo sapiens, UniProt P28324-2 1-405); settings: protein: recombinant; tags: N-terminal GST; dsDNA, one strand shown
T9 sequence: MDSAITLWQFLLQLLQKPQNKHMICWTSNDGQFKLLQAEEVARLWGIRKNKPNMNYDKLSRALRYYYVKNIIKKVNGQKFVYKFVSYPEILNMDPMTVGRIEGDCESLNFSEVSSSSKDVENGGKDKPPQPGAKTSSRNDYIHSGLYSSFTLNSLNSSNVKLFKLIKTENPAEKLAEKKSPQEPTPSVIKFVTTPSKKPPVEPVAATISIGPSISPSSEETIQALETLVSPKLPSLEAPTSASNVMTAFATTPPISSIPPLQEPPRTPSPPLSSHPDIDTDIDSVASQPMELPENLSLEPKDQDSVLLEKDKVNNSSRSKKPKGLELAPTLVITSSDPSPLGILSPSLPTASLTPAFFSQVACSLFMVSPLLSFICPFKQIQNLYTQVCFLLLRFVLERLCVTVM
Summary of the method: as §1

ETV2 = target: T10, ETV2 (Homo sapiens, UniProt O00321 1-342); settings: protein: recombinant; tags: N-terminal GST; dsDNA, one strand shown
T10 sequence: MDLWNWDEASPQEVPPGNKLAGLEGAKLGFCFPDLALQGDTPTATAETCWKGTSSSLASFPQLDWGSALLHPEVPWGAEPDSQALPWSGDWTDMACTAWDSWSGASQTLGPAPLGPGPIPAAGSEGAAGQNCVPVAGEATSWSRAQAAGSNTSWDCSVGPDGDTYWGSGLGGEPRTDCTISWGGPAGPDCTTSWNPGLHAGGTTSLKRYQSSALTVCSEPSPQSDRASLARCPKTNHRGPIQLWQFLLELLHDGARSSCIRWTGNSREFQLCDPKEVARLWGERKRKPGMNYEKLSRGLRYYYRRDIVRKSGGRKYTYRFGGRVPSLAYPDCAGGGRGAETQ
Summary of the method: as §1

ELF3 = target: T11, ELF3 (Homo sapiens, UniProt P78545 1-371); settings: protein: recombinant; tags: N-terminal GST; dsDNA, one strand shown
T11 sequence: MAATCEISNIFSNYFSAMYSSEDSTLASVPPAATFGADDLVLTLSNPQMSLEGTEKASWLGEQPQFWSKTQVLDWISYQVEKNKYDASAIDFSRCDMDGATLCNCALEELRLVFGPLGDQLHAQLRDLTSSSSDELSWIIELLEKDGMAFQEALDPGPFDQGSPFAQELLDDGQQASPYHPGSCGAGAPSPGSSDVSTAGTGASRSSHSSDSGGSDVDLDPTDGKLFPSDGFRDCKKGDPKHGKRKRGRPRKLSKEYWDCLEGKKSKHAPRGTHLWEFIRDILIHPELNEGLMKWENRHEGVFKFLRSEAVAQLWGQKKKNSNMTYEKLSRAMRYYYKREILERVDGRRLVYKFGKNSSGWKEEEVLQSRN
Summary of the method: as §1

CRX = CRX (Homo sapiens, UniProt O43186 1-299); settings: protein: recombinant; tags: N-terminal GST; dsDNA, one strand shown
CRX, sequence (O43186 whole entry): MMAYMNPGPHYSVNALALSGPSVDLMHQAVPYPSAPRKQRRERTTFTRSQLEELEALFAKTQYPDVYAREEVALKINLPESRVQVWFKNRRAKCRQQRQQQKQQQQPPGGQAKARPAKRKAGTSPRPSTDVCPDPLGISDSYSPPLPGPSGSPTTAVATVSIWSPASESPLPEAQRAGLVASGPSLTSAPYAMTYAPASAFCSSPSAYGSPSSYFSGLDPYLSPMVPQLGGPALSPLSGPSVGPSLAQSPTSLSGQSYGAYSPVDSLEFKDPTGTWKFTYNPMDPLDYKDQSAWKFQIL
Summary of the method: as §1

ETV1 = ETV1 (Homo sapiens, UniProt P50549 1-477); settings: protein: recombinant; tags: N-terminal GST; dsDNA, one strand shown
ETV1, sequence (P50549 whole entry): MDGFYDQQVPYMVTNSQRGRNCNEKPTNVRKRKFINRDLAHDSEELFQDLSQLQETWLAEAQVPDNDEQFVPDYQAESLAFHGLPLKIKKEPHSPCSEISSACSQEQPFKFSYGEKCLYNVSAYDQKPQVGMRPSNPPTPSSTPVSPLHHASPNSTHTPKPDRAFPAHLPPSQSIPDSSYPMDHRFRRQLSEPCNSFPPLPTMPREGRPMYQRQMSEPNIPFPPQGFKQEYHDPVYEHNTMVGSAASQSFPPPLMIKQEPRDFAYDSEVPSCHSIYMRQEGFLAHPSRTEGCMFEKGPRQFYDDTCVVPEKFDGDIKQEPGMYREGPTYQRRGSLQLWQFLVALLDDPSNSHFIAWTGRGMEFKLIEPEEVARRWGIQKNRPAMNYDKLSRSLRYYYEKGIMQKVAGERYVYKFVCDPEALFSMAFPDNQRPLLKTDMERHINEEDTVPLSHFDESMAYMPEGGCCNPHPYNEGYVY
Summary of the method: as §1

TGCTCA was tested, and the binding signal (FLI1) was 1.32 fold enrichment (6-mer frequency, TF over GST control), the binding signal (ELK1) was 1.28 fold enrichment (6-mer frequency, TF over GST control) and the binding signal (GABPA) was 1.34 fold enrichment (6-mer frequency, TF over GST control). The binding signal (ERG) was 1.41 fold enrichment (6-mer frequency, TF over GST control), the binding signal (ELF1) was 1.41 fold enrichment (6-mer frequency, TF over GST control) and the binding signal (EHF) was 1.36 fold enrichment (6-mer frequency, TF over GST control). The binding signal (SPI1) was 1.27 fold enrichment (6-mer frequency, TF over GST control), the binding signal (SPIB) was 1.35 fold enrichment (6-mer frequency, TF over GST control) and the binding signal (ELK3) was 1.19 fold enrichment (6-mer frequency, TF over GST control). For the same sequence, the binding signal (FEV) was 1.39 fold enrichment (6-mer frequency, TF over GST control), the binding signal (ETV5) was 1.4 fold enrichment (6-mer frequency, TF over GST control) and the binding signal (HSF1) was 1.12 fold enrichment (6-mer frequency, TF over GST control). For the same sequence, the binding signal (SPIC) was 1.65 fold enrichment (6-mer frequency, TF over GST control), the binding signal (ELF4) was 1.28 fold enrichment (6-mer frequency, TF over GST control) and the binding signal (ELK4) was 1.24 fold enrichment (6-mer frequency, TF over GST control). The binding signal (ETV2) was 1.42 fold enrichment (6-mer frequency, TF over GST control), the binding signal (ELF3) was 1.31 fold enrichment (6-mer frequency, TF over GST control) and the binding signal (CRX) was 1.28 fold enrichment (6-mer frequency, TF over GST control). The binding signal (ETV1) was 1.34 fold enrichment (6-mer frequency, TF over GST control).
